Numbering of substitutions follows the chain as printed. Over roughly 24,000 sequences, “enrichment r” has its median near 0.99; the highest 2% begin near 3.7. For the sample, the highest values were picked, then their nearest neighbours and some sequences at random.

Sequences and labels used below:
T1: UNK ZnF1-3 (human, UniProt Q9C0B0 31-174)
T1 sequence: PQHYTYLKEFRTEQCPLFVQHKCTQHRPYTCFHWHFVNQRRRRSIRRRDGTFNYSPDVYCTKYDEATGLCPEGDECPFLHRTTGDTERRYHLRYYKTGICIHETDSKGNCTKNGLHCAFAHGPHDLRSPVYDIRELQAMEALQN

B1: chr3:149686290:149686291:-_ENSG00000070087_ENST00000452853|perfect_dup|FALSE|FALSE (ssRNA)
RNA: GGGAGUUCUACAGUCCGACGAUCUCCAAGAGUCAAACCGUUGGUAAAGAAACCUUCCCGGUCUUUUCCUACAAUCAUAUCUAUUUCUACUGGCGUGAUGCUCUGGAAGACGCCCCCGGCCGUGGCUGCCCAGACGUAUUUGGCCAACAGAGGAUUGAGCAUCA
B2: 153895285_153895405_106_5pUTR_ENSG00000143614_ENST00000368655|human|control|control (ssRNA)
RNA: GGGAGUUCUACAGUCCGACGAUCGGCACAGGGGAUCCAGACCCUGCUGACGGGACUAGGGACGGGGGUAGGGGAGGGGGGCGGGCCGGACCGGGGCGGGCGGGCGGAGCAGACACUGCGGUACAGACGGGGGCAGCGGCGGCGCAACAGAGGAUUGAGCAUCA
B3: chr14:76904540:76904541:+_ENSMUSG00000022010_ENSMUST00000022587|mus_mus|FALSE|FALSE (ssRNA)
RNA: GGGAGUUCUACAGUCCGACGAUCAAAGAAAUGGAAAAAUGUCUCAGUUGGUAAACUCCUAGAUCCAUCGCCACUGGUCUACACCAUUGGGAUUUCAUGCAAUUGCAGCCAAAUUAAAAAAACAGCCCCGUGGAAAAAAAAGAGCAACAGAGGAUUGAGCAUCA
B4: chr1:88750987:88750988:+_ENSMUSG00000053333_ENSMUST00000065694|mus_mus|FALSE|FALSE (ssRNA)
RNA: GGGAGUUCUACAGUCCGACGAUCUGAUAAGCCUCUUGUGUCCUGUGGUAUGGGGGUGUUCUCAUCUUUCAUAACUGGAGUACUAGAAUCUUCUUUUCCUCUGUCAGGAGUAGAGAUUGACAAUUUCUUAACACCAUCAACCAGCAACAGAGGAUUGAGCAUCA
B5: chr18:33744517:33744518:+_ENSG00000134759_ENST00000351393|hu_hu|motif|central (ssRNA)
RNA: GGGAGUUCUACAGUCCGACGAUCUAAGAACUUCUCAUUAGGUGAGAAGGCCAUCUGCGUGACUGUCAAACUGUGGAAAACGGAAUUCUGCACCUGUUUCCAAGAUGUAGUGUUCCAAAGAAUGAUAGCUGCAUGCUCUUUCUUCAACAGAGGAUUGAGCAUCA
B6: chr4:115894766:115894767:+_ENSMUSG00000028698_ENSMUST00000030464|mus_hu|mus_mus_mus_hu_True|38_38 (ssRNA)
RNA: GGGAGUUCUACAGUCCGACGAUCUUCCACACGGAAAUGUACUUCGGGUUUUCCAACGGCCAGUACCAGUCCGGCCAAACUACCCGAACAGGGUCCUGUCCUCCUCUCCUACAGAACACAACAAAAUGCCCCCGAACUUUCAAGCAACAGAGGAUUGAGCAUCA
B7: chr14:31813938:31813939:-_ENSMUSG00000021917_ENSMUST00000162092|perfect_dup|motif|central (ssRNA)
RNA: GGGAGUUCUACAGUCCGACGAUCAACUAUGUAGACAGUCCACCCAAACUGUUCAGCCACGUACCCGUAGAUAAACCCAACGGUUGCAGAAAAAAGAAUGAUCCCCUGAAACAUCUGUUCAGCUAGUUUCUGCCCCUUGUAAUCCAACAGAGGAUUGAGCAUCA
B8: chr2:153237265:153237266:-_ENSMUSG00000061411_ENSMUST00000109784|mus_hu|motif|central (ssRNA)
RNA: GGGAGUUCUACAGUCCGACGAUCAAAAAAAAAAAAAAAAAAGUGUCCUUGUGCCCAAAGUCUCAGGUGCUUGGAGUGUGGCGGGAAACAGCUCUUUUGGAUCCCACCUCUUUCAAAAACAAAAUGUACCAACUGGUGAGGCAGCAACAGAGGAUUGAGCAUCA
B9: chr2:153237265:153237266:-_ENSMUSG00000061411_ENSMUST00000109784|mus_mus|mus_mus_mus_hu_False|1_78 (ssRNA)
RNA: B8 RNA with G66A, G82U, G83A, G137A, A138G, G140C, C141A, A142G
B10: chr7:72892646:72892647:-_ENSG00000009954_ENST00000339594|hu_hu|FALSE|FALSE (ssRNA)
RNA: GGGAGUUCUACAGUCCGACGAUCCUUGUCACUGUGCUUCCCUGGUUUCUUGGCAGGUGGGCCUUUUUUAGGAAUGUGAAAGUUAGUGUGCAGCUUAUUGGGCGACAUCAUCUUCAUCAUUUCUUCUAGAUGUUCUUCAGGAGACAACAGAGGAUUGAGCAUCA
B11: chr2:25965407:25965408:-_ENSG00000143970_ENST00000336112|hu_mus|FALSE|FALSE (ssRNA)
RNA: GGGAGUUCUACAGUCCGACGAUCAUGUGCUGCCGGAAUAAAAUCUCUAGGCAGGCUCUUUUCAUCAGAUGCUUGGCCUCUAGAGAAUAUGUAAUUCUCCUGGCCUAAAGUGGUUUGCUCACUCACUGGUGCCUCAGUCUUACCCAACAGAGGAUUGAGCAUCA
B12: chr10:70731730:70731731:+_ENSG00000165732_ENST00000354185|hu_hu|motif|central (ssRNA)
RNA: GGGAGUUCUACAGUCCGACGAUCAACCUCAGGGAUGUCUAACCCACGUGCAGCAACAUUGGUUGCCACCAAAACUCCAAAACGGCCAUUUCUAAAACCUUUCAGGGUGAUUUCCCUUUGCUUCUGUGGAAUGUCUCCAUGCAACAACAGAGGAUUGAGCAUCA
B13: chr2:209110096:209110097:-_ENSG00000138413_ENST00000345146|hu_hu|FALSE|FALSE (ssRNA)
RNA: GGGAGUUCUACAGUCCGACGAUCUUCUUCAAAGUUAUGUACCAGGUAUGUCACCUUUUGGGUUCCGUCACUUGGUGUGUAGGUUAUCUCUACUUUUCCAGGCCCAGGAACAACAAAAUCAGUUGCUCUGUAUUGAUCCCCAUACAACAGAGGAUUGAGCAUCA
B14: chr2:153237265:153237266:-_ENSMUSG00000061411_ENSMUST00000109784|mus_mus|mus_mus_mus_hu_False|8_18 (ssRNA)
RNA: GGGAGUUCUACAGUCCGACGAUCAAAAAAAAAAAAAAAAAAGUGUCCUUGUGCCCAAAGUCUCAGGUGCUUGGAGUGUGGCUAGAAACAGCUCUUUUGGAUCCCACCUCUUUCAAAAAACAGUGUACCAACUGGUGGAGGCAGCAACAGAGGAUUGAGCAUCA
B15: chr2:153237265:153237266:-_ENSMUSG00000061411_ENSMUST00000109784|mus_mus|mus_mus_mus_hu_False|1_58 (ssRNA)
RNA: B8 RNA with U78C, G79A, G82U, G83A, G137A, A138G, G140C, C141A, A142G
B16: chr3:138121269:138121270:+_ENSG00000158186_ENST00000289104|hu_hu|FALSE|FALSE (ssRNA)
RNA: GGGAGUUCUACAGUCCGACGAUCCAGGUGGCUUCCUUGUCUCUUUGAGAGGUGGGAAAGCCCGUGCCCUCUGGGCAAAGCCAGACCCUGUCUGCUCCCUGCCCACCUGCCCUUCUCCCUUCCUGUACCAAGUCCUUGGGCCAACAACAGAGGAUUGAGCAUCA

The experiment has as its target T1, UNK ZnF1-3. The experiment can be described thus: nsRBNS (natural sequence RNA bind-n-seq); RBNS binding buffer (assumed for nsRBNS): 25 mM Tris pH 7.5, 150 mM KCl, 3 mM MgCl2, 0.01% Triton X-100, 500 ug/ml BSA, 20 U/ml SUPERase-In, 4 C; UNK is unkempt and MSI1 is Musashi-1; names of the RNAs are library labels; protein concentration not given here; high values mean tight binding.
In turn, B1 had a binding signal of 0.967 enrichment R.
B2 yielded a binding signal of 0.68 enrichment R.
In the case of B3 it was 3.35 enrichment R; in that of B4, 0.857 enrichment R.
On to B5, for which the binding signal came to 0.574 enrichment R.
With B6, the binding signal was found to be 0.864 enrichment R.
For B7, the binding signal was found to be 1.33 enrichment R.
In the case of B8 it was 5.88 enrichment R; in that of B9, 8.18 enrichment R; in that of B10, 0.485 enrichment R.
The value for B11 was 0.767 enrichment R.
In the case of B12 it was 0.937 enrichment R; in that of B13, 0.472 enrichment R; in that of B14, 5.27 enrichment R.
In turn, B15 came in with a binding signal of 7.14 enrichment R.
The value for B16 was 0.645 enrichment R.
